The values that follow come from ChEMBL document CHEMBL1157539, “Thousands of chemical starting points for antimalarial lead identification” (Nature, 2010).

Structures are written as SMILES.

Common to all, as to format: functional
The subject of assay [1] is Plasmodium falciparum. Briefly: GSK_TCMDC: Inhibition of Plasmodium falciparum 3D7 in whole red blood cells, using parasite LDH activity as an index of growth. Test compounds present at 2uM.
The subject of assay [2] is Plasmodium falciparum. Briefly: GSK_TCMDC: Inhibition of Plasmodium falciparum Dd2 in whole red blood cells, using parasite LDH activity as an index of growth. Test compounds present at 2uM.
Assay [3] concerns HepG2. Briefly: GSK_TCMDC: Percent inhibition of human HepG2 cell line. Test compounds present at 10uM.

In general, Inhibition refers to the percentage by which the read-out fell short of the control. As for `CC(C)c1cn2c3c(cc(C(=O)N[C@@H](Cc4ccccc4)[C@H](O)CNC4CCOCC4)cc13)N(C)S(=O)(=O)CC2.O=CO`, the Inhibition is listed as 98% in assay [1], 99% in assay [2] and 9% in assay [3].

With `CC(C)CCNC(=O)[C@@H]1[C@H]2C(=O)N(C3CCCCC3)C(=O)[C@H]2[C@H]2C=C[C@@H]3C(c4ccc(C(C)(C)C)cc4)=NO[C@@H]3N21`, the Inhibition in assay [1] turned out to be 96%; in assay [2], 48%; in assay [3] it was 0%.

Regarding `O=C(O)C(F)(F)F.c1cc(CNCC2CCCO2)cc(-c2ccc(-c3nc4ccccc4[nH]3)s2)c1` (centres undefined), the figures for the Inhibition in assay [1], in assay [2] and in assay [3] were 95%, 30% and 8%, respectively.

Consider `O=C(Nc1cccc(-c2nn3ccccc3c2-c2ccnc(Nc3cccc(F)c3)n2)c1)c1c(F)ccc(F)c1F`, for which the Inhibition in assay [1] is 96%; in assay [2], 73%; in assay [3], 33%.

Regarding `CC[C@@H]([C@@H](Cc1cc2ccccc2s1)C(=O)N[C@@H](CCCCNC(=O)OCc1ccccc1)C(=O)Nc1ccccn1)N(O)C=O`, the Inhibition in assay [1] is 96%; in assay [2] it was 70%; in assay [3] it was 36%.

Consider `O=C(CCCCCNC(=O)c1ccc(O)c(-c2ccc(Cl)c(Cl)c2)c1)NCCN1CCCC1`, for which the Inhibition in assay [1] is listed as 90%; in assay [2], 2%; in assay [3], 0%.

On to `Cc1cccc2nc(-c3ccc(-c4ccc(CN5CCN(CCO)CC5)cc4)cc3)[nH]c12.O=C(O)C(F)(F)F`, for which the Inhibition in assay [1] was 100%; in assay [2], 97%; in assay [3] it was 20%.

As for `CC(C)(C)c1ccc(CN2CCC(CNC(=O)c3cc(-c4ccccc4F)cs3)C2)cc1.O=C(O)C(F)(F)F` (centres undefined), the Inhibition in assay [1] turned out to be 100%; in assay [2] it was 98%; in assay [3] it was 46%.

For the molecule `CCOc1c(Br)cc(Br)cc1CNCCCCNc1nc2ccccc2[nH]1`, the Inhibition in assay [1] was 100%; in assay [2], 37%; in assay [3], 25%.

Take `C[C@H](Nc1nc(C(Oc2ccccc2)c2ccccc2)nc2[nH]ncc12)c1ccccc1` (some centres undefined): the values for the Inhibition in assay [1], in assay [2] and in assay [3] were 100%, 56% and 15%, respectively.

As to `Cc1cc(N)nc2ccc(-c3ccc(CCN)cc3)cc12`, the Inhibition in assay [1] was 100%; in assay [2] it was 48%; in assay [3], 31%.

With `CCN1CCC(N(Cc2ccc(-c3ccc(C(F)(F)F)cc3)o2)C(=O)Cn2c(CCc3cccc(F)c3F)nc(=O)c3ccccc32)CC1.O=C(O)C(O)C(O)C(=O)O`, the Inhibition in assay [1] stood at 91%; in assay [2], 88%; in assay [3], 45%.

On to `CCCCc1cc(=O)oc2cc(C)cc(OCc3ccccc3F)c12`, for which the values for the Inhibition in assay [1], in assay [2] and in assay [3] were 92%, 78% and 8%, respectively.

With `CCCCNCc1ccc(-c2nc(CN(CCCn3ccnc3)C(=O)NC3CC3c3ccccc3)cs2)cc1.O=C(O)C(F)(F)F` (centres undefined), the Inhibition was determined as 100% in assay [1], 34% in assay [2] and 21% in assay [3].

As for `COc1ccc2nccc(NC(=O)C3CCC(NCc4ccc5c(c4)NC(=O)CS5)CC3)c2c1` (centres undefined), the results for the Inhibition in assay [1], in assay [2] and in assay [3] were 94%, 19% and 0%, respectively.

For `COc1ccc(C(F)(F)F)cc1N1CCN(CCCCNC(=O)c2ccc(NC(=O)c3ccc(Cl)cc3)cc2)CC1`, the Inhibition in assay [1] came out at 94%; in assay [2] it was 1%; in assay [3] it was 12%.

Consider `COc1ccc(NC(=O)NC2CCN(c3ccnc4cc(Cl)ccc34)CC2)cc1.O=C(O)C(F)(F)F`, for which the results for the Inhibition in assay [1], in assay [2] and in assay [3] were 83%, 64% and 5%, respectively.

For the molecule `CCc1cn2c3c(cc(C(=O)N[C@@H](Cc4cccc(Cl)c4)[C@H](O)CNC4CCOCC4)cc13)N(C)S(=O)(=O)CC2.O=CO`, the Inhibition in assay [1] is listed as 98%; in assay [2], 98%; in assay [3] it was 2%.

With `O=C(O)C(F)(F)F.O=C1OC2(CCN(Cc3cccc(-c4ncc[nH]4)c3)CC2)CN1CCNCc1ccccc1`, the results for the Inhibition in assay [1], in assay [2] and in assay [3] were 94%, 0% and 0%, respectively.

For the molecule `COc1cc(NC(=O)c2sc(-c3ccc(Cl)cc3)cc2NC(=O)c2cccc(N(C)C)c2)ccc1OCCN1CCCC1`, the Inhibition in assay [1] is listed as 99%; in assay [2], 67%; in assay [3] it was 49%.

Consider `O=[N+]([O-])c1cccc(Nc2cncc(-c3ccc(CO)cc3)c2)c1`, for which the values for the Inhibition in assay [1], in assay [2] and in assay [3] were 85%, 96% and 16%, respectively.

For the molecule `CCn1c(-c2nonc2N)nc2c(-c3cccc(Cl)c3)ncc(OCCCNCCc3c[nH]cn3)c21.O=C(O)C(F)(F)F`, the Inhibition in assay [1] came to 100%; in assay [2] it was 98%; in assay [3], 16%.

Take `COc1ccc2c(c1)CC(C)(C)NC2CCCCCCCCC1NC(C)(C)Cc2cc(OC)ccc21.O=C(O)C(=O)O` (centres undefined): the Inhibition in assay [1] was determined as 98%; in assay [2] it was 62%; in assay [3], 42%.

Turning to `C[C@H](NC(=O)C1CCCC1)C(=O)Nc1ccc(-c2ccc(-c3nc4cc(C(F)(F)F)ccc4[nH]3)cc2)cc1`, the values for the Inhibition in assay [1], in assay [2] and in assay [3] were 99%, 70% and 34%, respectively.

Consider `O=C(Nc1cccc(-c2ccc(-c3nc4cc(C(F)(F)F)ccc4[nH]3)cc2)c1)c1ccncc1`, for which the results for the Inhibition in assay [1], in assay [2] and in assay [3] were 100%, 90% and 79%, respectively.

On to `CN(C)CC1CCCN1Cc1ccccc1-c1cnn(C)c(=O)c1Oc1cccc(C#N)c1.O=C(O)C(F)(F)F` (centres undefined), for which the Inhibition in assay [1] was 92%; in assay [2] it was 15%; in assay [3] it was 26%.

Consider `N#Cc1ccc(CN2CCCN(Cc3cccc(NC(=O)c4ccc(-c5ccccc5)cc4)c3)CC2)cc1.O=C(O)C(F)(F)F`, for which the Inhibition was 88% in assay [1], 12% in assay [2] and 33% in assay [3].

As for `COc1ccc(NC(=O)C2c3ccccc3C(=O)N(C3CCCC3)C2c2cccs2)cc1OC` (centres undefined), the Inhibition in assay [1] amounted to 90%; in assay [2] it was 96%; in assay [3], 0%.
